# According to PubChem BioAssay (NCI):
# The panel holds about 83,000 compounds, 20% with a hit somewhere; the sample as a whole holds those more often.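 Cell lines were cultured in 96-well plates, exposed to a single compound concentration, and assessed for percent growth 48 hours later.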 Values without a mark were called inactive. Calls of active or inactive are those of the source.
# Tested on: SNB-19 CNS
# Test: NCI-60 one-dose screen, 48 h (100 = growth as untreated, 0 = no growth, -100 = all killed)
# Conditions: 10 µM unless noted
# Procedure: Growth inhibition of the SNB-19 human tumor cell line is measured as a screen for anti-cancer activity. Cells are grown in 96 well plates and exposed to the test compound for 48 hours. Compounds are tested at a single concentration, which is 10^-5 M for most compounds. The reported endpoint is percent growth (GI% or GIPRCNT), where numbers from 0 - 100% represent growth inhibition, and numbers from -100% - 0 represent cell death. For example, a value of 40 represents 60% growth inhibition. A value of 0 means no net growth occurred over the course of the experiment. A value of -40 indicates 40% of cells at the beginning of the experiment died by the end of the experiment. A value of -100 means all cells are dead at the end of the experiment.
# NCI-60 Human Tumor Cell Lines Screen was performed using the standard one-dose NCI protocol, which is described in more detail at https://dtp.cancer.gov/discovery_development/nci-60/default.htm.
# Compounds with GIPRCNT values below 10 were considered active. Activity score was based on GIPRCNT using the following formula: […]
# Score is 0 for GIPRCNT values of 100 or above, 50 for GIPRCNT values of 0, and 100 for GIPRCNT values of -100.
row,Structure (SMILES),growth
1,CN(C)c1ccc(/C=C/C(=O)c2cccc(Nc3nc(Nc4ccccc4)nc(Nc4ccccc4)n3)c2)cc1,99.1%
2,C(=N\Nc1ncc(-c2cc3cc4c(cc3o2)OCO4)s1)/c1ccco1,53.9%
3,COc1ccc(CNC(=O)C(O)C(Cc2ccccc2)NC(=O)c2[nH]c3ccccc3c(=O)c2C)cc1OC (stereo not given),100%
4,C=C1C(=O)O[C@H]2[C@H]1CC/C(CNC(=O)/C=C/c1ccc(Cl)cc1Cl)=C\CC[C@@]1(C)O[C@@H]21,37.4%
5,CCOC(=O)c1c(/C=C/C(=O)O)nc2ccccc2c1/C=C/c1ccccc1,61.1%
6,COc1ccccc1NC(=O)N/C(N)=N/c1nc2ccccc2s1,37.5%
7,COc1ccc(CN2C(=O)C(Cl)=C(Nc3cccc(C(F)(F)F)c3)C2=O)cc1,44.7%
8,O=c1cc(C2NNC(=S)N2)c2ccc3ccccc3c2o1 (stereo not given),93.2%
9,Cc1ccccc1NC(=O)N/C(N)=N/c1nc(C)c(C)s1,39.9%
10,CCN(CC)Cc1cccc(C(=O)OC)c1,101%
11,O=C(N/N=C/C=C/c1ccc([N+](=O)[O-])o1)c1cc2ccccc2cc1O,-34.4% (active)
12,NC(N)=Nc1nc2ccccc2n2c1nc1ccccc12,38.8%
13,CCC(CO)Nc1nc2ccc(Cl)cc2c2ccccc12 (stereo not given),53.8%
14,CCN(CC)CCCNc1ccc(Nc2ccc(OC)cc2)cc1,102%
15,C[C@H]1[C@H]2[C@H]3CC[C@@H]4[C@@]5(C)C/C(=C/c6cccnc6)C(=O)C(C)(C)[C@@H]5CC[C@@]4(C)[C@]3(C)CC[C@]23CO[C@]1(C)[C@@H](C(=O)/C=C\c1cccnc1)C3,2.48% (active)
16,O=C1OC(c2nc3ccccc3s2)=C/C1=C\c1ccc(O)cc1,97.2%
17,N#CC1=C(c2ccc(Br)cc2)NC(SCC(=O)c2ccc(Br)cc2)NC1=O (stereo not given),110%
18,CC(C)(C)OC(=O)Nc1ccc2c(c1)C(NC(=O)Nc1cccc(C#N)c1)CC(C)(C)O2 (stereo not given),52.4%
19,O=C(NCCCNc1cc(-c2cn(-c3ccccc3)nc2-c2cccc(O)c2)ccn1)c1cccc(O)c1,79.7%
20,Cc1ccc(-c2c(-c3ccccc3)c(=O)oc3ccc(C)cc23)cc1,94.8%

row,Structure (SMILES),growth
1,Nc1ccc2c(c1)c(N)nn2C(=O)Nc1ccc(Cc2ccccc2)cc1,105%
2,COc1ccc(-c2nc3ccc4[nH]ncc4c3c3c2CCCC3)cc1B(O)O,82.7%
3,COc1ccc2c(c1)O/C(=C/c1ccc(OCC(=O)c3ccccc3)cc1)C2=O,108%
4,Cc1c(C)c2c(c(C)c1OCC(=O)O)CC[C@@](C)(CCC[C@@H](C)CCC[C@@H](C)CCCC(C)C)O2,17% [50 µM]
5,c1csc(-c2c3ccc(=[N+]4CCCCC4)cc-3oc3cc(N4CCCCC4)ccc23)c1,-87.6% (active)
6,COC(=O)c1c2c(c(C)[n+]([O-])c1C)C(=O)C(NCc1ccc(F)c(Cl)c1)=CC2=O,7.17% (active)
7,CNC(=O)NCC1OC(n2cnc3c(NC(=O)Nc4ccccc4)ncnc32)C(O[Si](C)(C)C(C)(C)C)C1CC(=O)N(C)OC (stereo not given),37.2%
8,Cc1c(Cl)cc(-n2c(=O)c3ccccc3c3ccccc3c2=O)cc1Cl,104%
9,Cn1cc2c(c1)-c1nc(Nc3ccccc3)ncc1CC2,69.4%
10,N#C/C(=C\c1ccc(Br)cc1)n1nnc2cc(F)c(F)cc21,50.5%
11,O=C(CSc1nnc(-c2ccc(NC(=O)c3cccnc3)cc2)o1)Nc1cccc(Br)c1,62.9%
12,COc1cc(N=Nc2cc(Cc3ccc(N(C)C)cc3)c(N)cc2N(C)C)c2ncccc2c1,6.94% (active)
13,O=c1[nH]c2ccccc2n1C1CCN(CCOc2ccccc2)CC1,93.3%
14,NS(=O)(=O)c1ccc(-n2nc(C(=O)N/N=C\c3ccc(F)cc3)cc2-c2ccc(Cl)cc2)cc1,85.5%
15,CC1=C([Se]CC(OC(=O)CC[Se]c2ccccc2)C(=O)NCCCCCC(=O)OCc2ccccc2)C(=O)c2ccccc2C1=O (stereo not given),31%
16,CCOC(=O)C/C(C)=N\NC(=O)c1ccncc1,87.7%
17,COc1cc(C2CC(c3ccc(Nc4ccnc5cc(Cl)ccc45)cc3)=NN2C=O)cc(OC)c1OC (stereo not given),82%
18,COc1ccc(NC(=O)CSc2nc(C)c(C(C)=O)n2-c2ccc(Cl)cc2)cc1,90.9%
19,Cc1c(O)cc(-c2cnc(N/N=C\c3ccc(Cl)cc3)s2)c(O)c1C,97%
20,COc1ccc(-c2nc3sccn3c2-c2cc(-c3cc(OC)c(OC)c(OC)c3)on2)cc1,87.5%
